# Assay results reported in ChEMBL document CHEMBL1961873, “Compounds: GSK PKIS; Assays: Nanosyn kinase panel” (2012).
# Tests used:
# [1] = target: Sphingosine kinase 1 (Homo sapiens) (UniProt Q9NYA1); conditions: at 1 µM;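 further: mean SPHK1 inhibition value reported from the GSK PKIS kinase panel screen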
# [2] = target: T1, Sphingosine kinase 2 (Homo sapiens) (UniProt Q9NRA0); conditions: at 0.1 µM
# T1 sequence (whole entry): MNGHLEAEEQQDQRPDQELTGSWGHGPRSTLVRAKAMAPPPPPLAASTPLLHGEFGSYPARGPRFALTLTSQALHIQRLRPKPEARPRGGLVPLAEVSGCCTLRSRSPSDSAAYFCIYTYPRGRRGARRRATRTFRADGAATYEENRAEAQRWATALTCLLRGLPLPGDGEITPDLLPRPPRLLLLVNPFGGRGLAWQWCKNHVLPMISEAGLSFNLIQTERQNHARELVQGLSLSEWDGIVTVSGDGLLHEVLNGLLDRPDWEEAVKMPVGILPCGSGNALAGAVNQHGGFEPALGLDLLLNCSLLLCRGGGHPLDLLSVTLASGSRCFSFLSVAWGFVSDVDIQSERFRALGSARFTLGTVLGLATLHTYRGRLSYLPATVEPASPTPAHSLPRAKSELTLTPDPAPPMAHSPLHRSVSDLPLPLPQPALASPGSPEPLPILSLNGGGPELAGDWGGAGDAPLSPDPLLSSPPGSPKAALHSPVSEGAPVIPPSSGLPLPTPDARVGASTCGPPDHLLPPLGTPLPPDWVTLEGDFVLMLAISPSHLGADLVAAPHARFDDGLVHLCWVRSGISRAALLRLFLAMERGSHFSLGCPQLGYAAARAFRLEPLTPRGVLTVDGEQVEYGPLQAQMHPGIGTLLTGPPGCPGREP
# [3] = target: T1, Sphingosine kinase 2 (Homo sapiens); conditions: at 1 µM
# [4] = target: Casein kinase II subunit alpha (Homo sapiens) (UniProt P68400); conditions: at 0.1 µM
# [5] = target: Casein kinase II subunit alpha (Homo sapiens) (UniProt P68400); conditions: at 1 µM
# [6] = target: T2, Inhibitor of nuclear factor kappa-B kinase subunit alpha (Homo sapiens) (UniProt O15111); conditions: at 0.1 µM
# T2 sequence (whole entry): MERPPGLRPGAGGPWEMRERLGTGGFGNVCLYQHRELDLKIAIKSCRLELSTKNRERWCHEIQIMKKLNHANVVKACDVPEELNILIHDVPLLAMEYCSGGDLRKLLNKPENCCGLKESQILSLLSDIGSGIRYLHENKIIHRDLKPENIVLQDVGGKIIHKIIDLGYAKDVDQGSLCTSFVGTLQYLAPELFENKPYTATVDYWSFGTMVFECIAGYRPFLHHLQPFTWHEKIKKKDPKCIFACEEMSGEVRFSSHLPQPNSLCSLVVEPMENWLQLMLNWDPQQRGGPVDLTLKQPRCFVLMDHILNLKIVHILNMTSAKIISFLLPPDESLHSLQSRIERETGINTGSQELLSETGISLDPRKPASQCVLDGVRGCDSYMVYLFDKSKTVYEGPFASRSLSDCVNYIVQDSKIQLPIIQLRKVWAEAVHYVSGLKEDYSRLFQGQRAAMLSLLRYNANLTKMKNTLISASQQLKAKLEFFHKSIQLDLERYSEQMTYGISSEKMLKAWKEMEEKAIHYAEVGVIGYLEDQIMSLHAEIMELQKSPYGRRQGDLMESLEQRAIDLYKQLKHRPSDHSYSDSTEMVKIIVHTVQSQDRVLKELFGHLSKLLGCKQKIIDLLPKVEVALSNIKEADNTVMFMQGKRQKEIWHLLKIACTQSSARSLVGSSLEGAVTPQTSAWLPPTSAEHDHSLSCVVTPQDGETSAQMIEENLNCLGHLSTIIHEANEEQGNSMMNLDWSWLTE
# [7] = target: T2, Inhibitor of nuclear factor kappa-B kinase subunit alpha (Homo sapiens); conditions: at 1 µM
# [8] = target: T3, Inhibitor of nuclear factor kappa-B kinase subunit beta (Homo sapiens) (UniProt O14920); conditions: at 0.1 µM
# T3 sequence (whole entry): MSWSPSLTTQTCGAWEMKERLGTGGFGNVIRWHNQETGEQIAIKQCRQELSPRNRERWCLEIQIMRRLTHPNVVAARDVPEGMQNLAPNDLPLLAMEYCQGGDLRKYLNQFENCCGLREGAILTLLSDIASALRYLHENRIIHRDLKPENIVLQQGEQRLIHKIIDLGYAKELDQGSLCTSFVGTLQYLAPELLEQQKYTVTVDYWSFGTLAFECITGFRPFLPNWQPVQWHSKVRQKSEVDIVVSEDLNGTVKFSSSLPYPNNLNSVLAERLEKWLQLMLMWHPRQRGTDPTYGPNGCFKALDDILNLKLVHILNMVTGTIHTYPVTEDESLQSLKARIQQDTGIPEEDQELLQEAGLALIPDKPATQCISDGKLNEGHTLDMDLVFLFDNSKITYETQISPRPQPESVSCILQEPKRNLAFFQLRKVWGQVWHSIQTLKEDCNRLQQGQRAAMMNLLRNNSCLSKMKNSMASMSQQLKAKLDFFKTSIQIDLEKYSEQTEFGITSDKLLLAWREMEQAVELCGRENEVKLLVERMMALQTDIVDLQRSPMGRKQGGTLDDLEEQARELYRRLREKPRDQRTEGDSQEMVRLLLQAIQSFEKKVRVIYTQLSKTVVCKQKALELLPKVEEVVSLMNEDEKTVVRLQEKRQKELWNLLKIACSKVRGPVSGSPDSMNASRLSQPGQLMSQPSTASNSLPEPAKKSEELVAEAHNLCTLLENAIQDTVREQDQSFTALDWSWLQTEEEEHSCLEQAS
# [9] = target: T3, Inhibitor of nuclear factor kappa-B kinase subunit beta (Homo sapiens); conditions: at 1 µM
# [10] = target: T4, Inhibitor of nuclear factor kappa-B kinase subunit epsilon (Homo sapiens) (UniProt Q14164); conditions: at 0.1 µM;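 further: mean inhibition of IKKε reported, from the GSK PKIS dataset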
# T4 sequence (whole entry): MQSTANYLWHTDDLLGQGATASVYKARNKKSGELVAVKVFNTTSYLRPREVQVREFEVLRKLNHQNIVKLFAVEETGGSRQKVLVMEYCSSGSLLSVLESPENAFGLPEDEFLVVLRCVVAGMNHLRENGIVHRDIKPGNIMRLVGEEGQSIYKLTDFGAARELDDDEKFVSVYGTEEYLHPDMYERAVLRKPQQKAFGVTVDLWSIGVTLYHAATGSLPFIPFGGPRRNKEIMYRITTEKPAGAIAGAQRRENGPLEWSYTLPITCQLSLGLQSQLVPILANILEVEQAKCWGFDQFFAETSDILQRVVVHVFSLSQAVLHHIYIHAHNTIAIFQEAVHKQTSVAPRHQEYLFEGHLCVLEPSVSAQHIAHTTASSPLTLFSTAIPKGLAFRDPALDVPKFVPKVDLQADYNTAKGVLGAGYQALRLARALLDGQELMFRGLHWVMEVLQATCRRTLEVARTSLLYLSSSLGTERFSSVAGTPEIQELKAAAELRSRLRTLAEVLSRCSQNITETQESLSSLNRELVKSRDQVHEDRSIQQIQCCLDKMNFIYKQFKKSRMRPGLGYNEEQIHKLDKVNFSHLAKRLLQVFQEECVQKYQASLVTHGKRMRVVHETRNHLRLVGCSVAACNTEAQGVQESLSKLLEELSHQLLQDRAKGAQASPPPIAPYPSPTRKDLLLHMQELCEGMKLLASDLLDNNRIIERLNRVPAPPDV
# Sequence of Casein kinase II subunit alpha (Homo sapiens) (P68400 whole entry, looked up): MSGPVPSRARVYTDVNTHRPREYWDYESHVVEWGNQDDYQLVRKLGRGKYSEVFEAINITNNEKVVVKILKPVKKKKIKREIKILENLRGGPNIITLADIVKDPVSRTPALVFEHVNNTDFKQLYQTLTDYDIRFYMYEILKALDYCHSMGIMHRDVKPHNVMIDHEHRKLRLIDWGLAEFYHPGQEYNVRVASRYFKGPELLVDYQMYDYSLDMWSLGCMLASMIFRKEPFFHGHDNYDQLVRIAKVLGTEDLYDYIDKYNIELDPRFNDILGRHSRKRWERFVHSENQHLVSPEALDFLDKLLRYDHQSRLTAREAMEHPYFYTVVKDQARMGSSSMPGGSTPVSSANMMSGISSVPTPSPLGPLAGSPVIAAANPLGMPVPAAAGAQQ
# Sequence of Sphingosine kinase 1 (Homo sapiens) (Q9NYA1 whole entry): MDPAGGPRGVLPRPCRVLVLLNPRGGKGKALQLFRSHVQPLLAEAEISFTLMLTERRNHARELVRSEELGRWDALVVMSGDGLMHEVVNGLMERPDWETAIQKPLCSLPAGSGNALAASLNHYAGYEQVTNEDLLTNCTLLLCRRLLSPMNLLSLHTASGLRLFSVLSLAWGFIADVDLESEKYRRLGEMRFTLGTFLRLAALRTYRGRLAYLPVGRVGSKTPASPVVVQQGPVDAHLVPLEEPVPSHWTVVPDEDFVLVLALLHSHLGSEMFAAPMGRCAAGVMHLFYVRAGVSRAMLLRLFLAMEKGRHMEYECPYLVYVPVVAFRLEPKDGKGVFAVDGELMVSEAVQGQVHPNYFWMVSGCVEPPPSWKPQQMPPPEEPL
smiles,measurement,setting,value
Cc1ccc(Nc2ccnc(Nc3cccc(C(N)=O)c3)n2)cc1O,inhibition,[1],-3.44%
same,inhibition,[2],0.84%
same,inhibition,[3],0.08%
same,inhibition,[4],4.12%
same,inhibition,[5],10.5%
same,inhibition,[6],4.77%
same,inhibition,[7],9.75%
same,inhibition,[8],7.9%
same,inhibition,[9],26.8%
same,inhibition,[10],11.4%
